# In the library only some 17% were active in any assay of this set; here they are far more common.
# HT1080NT lethal = kills 2HG-producing HT-1080-NT fibrosarcoma cells. Potency, µM (top dose mostly 46.1 µM), without a hit: at the top dose activity, negative = less viability, usual class: cytotoxic. 1.6% of 360,000 active. HT-1080-NT fibrosarcoma viability, CellTiter-Glo ATP luminescence, 48 h;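 also: NT is the 2HG producing partner of a matched IDH1 knockdown line; 0% = DMSO-treated cells and -100% = media-only wells without cells; nearly all actives have a fitted effect of over 55% in size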
#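 HT-1080-NT; 750 cells/well; 5% FBS RPMI; 48 h compound, 37 degrees C; CellTiter-Glo luminescence; curve fitting and curve-class assignment.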
# HT1080 IDH1KD tx = kills HT-1080 cells with IDH1 knockdown; HT-1080 IDH1 knockdown viability, ATP luminescence, 48 h; Potency, µM (doses to about 46.1 µM), for the others: at the top dose activity, negative = toxicity, hits mostly cytotoxic; 2% of 360,000 active; AID 686971;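 also: 0% = DMSO wells and -100% = cell-free medium wells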
#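 After a 2 h attachment period, IDH1KD HT-1080 cells took pin-transferred compound for 48 h at 37 °C; ATP-based luminescence after 10 min room-temperature reagent incubation reported viability.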
# HepG2 tox = kills HepG2 cells in TGF-b inhibitor counter-screen | 0.76% of 410,000 active | Potency, µM (doses to about 46.1 µM), for inactives: top-dose activity change, negative = cytotoxicity, actives largely listed as cytotoxic | HepG2 CAGA-GFP viability, ATP luminescence, 18 h
#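 CellTiter-Glo luminescence gave cytotoxicity after 18 hours at 37 degrees C. The cells were HepG2 CAGA-GFP in 1% FBS DMEM, stimulated with 500 pg/mL TGF-beta after compound addition. %Activity was normalised to no-cell wells (complete cell-killing) and DMSO (no toxicity), and curves were fitted and classified.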
# TDP1 cell noCPT = qHTS for Inhibitors of human tyrosyl-DNA phosphodiesterase 1 (TDP1): qHTS in cells in absence of CPT; DT40 Tdp1-/- hTDP1 cells, no CPT, ATP luminescence, 48 h; Potency, µM (top dose mostly 46.2 µM), for the others: at the top dose activity change, negative = growth inhibition, actives largely listed as inhibitors; 15% of 420,000 active; AID 686978, 2013; also: % is scaled to controls: 0 for no effect and ±100 for the full control effect; nearly all actives have a fitted effect of over 55% in size
#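 Luminescent ATP content (CellTiter-Glo) served as the growth readout. Knockout chicken DT40 cells expressing human TDP1 were exposed to compounds without camptothecin for a minimum 48 hr at 37 °C.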
# TGFb inhibitor = blocks TGF-b signaling; Potency, µM (series often up to 46.1 µM), for inactives: top-dose activity, negative = inhibition, usual class: inhibitors; 1.2% of 410,000 active; HepG2 CAGA-GFP TGF-b/SMAD3 reporter, GFP fluorescence, 18 h; TGF-beta stimulated, 500 pg/mL final; AID 588855; also: % is scaled to controls: 0 for no effect and ±100 for the full control effect; nearly all actives have a fitted effect of over 65% in size
#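 HEPG2 CAGA-GFP cells (1000/well, DMEM with 1% FBS) were pre-incubated 2 h at 37 degrees C, given compound by pin tool, then stimulated with TGF-beta at 500 pg/mL final for 18 h before per-cell GFP fluorescence imaging.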
# DT40 TDP1 CPT = DT40-hTDP1 cell growth loss with CPT | chicken DT40 Tdp1-/-;hTDP1 cells + 20 nM CPT, ATP luminescence, 48 h | Potency, µM (top dose mostly 46.2 µM), for the others: at the top dose activity change, negative = growth inhibition, usual class: inhibitors | 12% of 420,000 active; also: % is scaled to controls: 0 for no effect and ±100 for the full control effect; nearly all actives have a fitted effect of over 55% in size
#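 Chicken DT40 Tdp1-/- cells stably complemented with human TDP1 were seeded at 400 cells/well in medium containing 20 nM camptothecin, exposed to pin-transferred compounds, and grown at 37 °C for at least 48 hr. Viability was read as ATP luminescence.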
# * marks the source's active call; other numbers are inactive results; ? = inconclusive; . = not tested or not shown. Calls follow the shape of the dose curve; as a rule, active = well fitted curve in the direction sought with a large enough effect; inconclusive = small, poorly fitted or top-dose-only effect, or another doubt; inactive = no such curve, though single readings can be large; an effect the other way counts as inactive or inconclusive. Potency is read from the fitted curve at half-maximal effect.
SMILES,HT1080NT lethal,HT1080 IDH1KD tx,HepG2 tox,TDP1 cell noCPT,TGFb inhibitor,DT40 TDP1 CPT
CCc1nc(Nc2cccc(OC)c2)c2oc3ccccc3c2n1,-1.3%,-9.2%,2.2%,?,22.9%,?
COc1ccc(-c2cn3nc(SCC(=O)Nc4cc(C)cc(C)c4)ccc3n2)cc1,.,.,0.5%,20.6µM*,2.7%,?
CCOC(=O)c1c(NC(=O)Nc2ccc(Cl)cc2)sc(C)c1C,8.5%,5.6%,5.3%,13µM*,-7.3%,?
Cn1c(=O)c2cc(NC(=O)NCc3ccccc3)ccc2n1Cc1ccc(Cl)cc1,-11.1%,-21.0%,-10.8%,?,-14.8%,?
CCCCCCSc1ccc([C@H]2N[C@@](Cc3ccccc3)(C(=O)OC)[C@H]3C(=O)N(CC)C(=O)[C@@H]23)cc1,-11.7%,5.5%,-1.5%,18.4µM*,3.9%,?
COc1cccc(C(NC(C)=O)c2nc(-c3cccs3)cs2)c1 (stereo not drawn),-0.5%,0.3%,-1.6%,-9.9%,13.7%,-1.2%
CCOC(=O)CSc1nnc(CSc2nc3sc4c(c3c(=O)[nH]2)CCCC4)n1-c1ccccc1,-1.1%,9.6%,-45.1%,3.9%,?,9.9%
COc1cc(CC(=O)OCC(=O)NC2CCCC2)cc(OC)c1OC,8.5%,6.1%,9.6%,13.8%,13.3%,-7.0%
Cc1cccc(O)c1C,-0.3%,?,-9.1%,-5.5%,22.6%,1.7%
CC(C)NC(=S)NC(=O)c1ccc(-c2ccccc2)cc1,-2.0%,-17.1%,-27.8%,16.4µM*,-13.8%,23.1µM*
COc1ccc(C(=O)/C=C/c2ccc(O)cc2)cc1,-28.4%,2.1%,-31.9%,?,-17.2%,-22.3%
Cc1cc(C(=O)Nc2nncs2)oc1C,2.9%,-1.8%,-28.9%,3.6%,-5.4%,-2.2%
Cc1ccc(-n2ncc(C(=O)NCCc3ccsc3)c2C2CCN(C(=O)OC(C)(C)C)CC2)cc1C,.,.,-10.0%,16.4µM*,-16.5%,16.4µM*
COc1cc(OC)nc(Nc2nc(C(N)Cc3ccc(Cl)cc3)cs2)n1 (stereo not drawn),23.1µM*,?,11.2µM*,14.6µM*,?,23.1µM*
CCOCc1c(C(=O)N2CCN(CC(=O)Nc3ccc(F)cc3)CC2)oc2ccccc12,10.6%,2.8%,-1.6%,-26.2%,25.6%,-22.5%
C=CCN1C(=O)/C(=C2/Sc3ccccc3N2CC)SC1=S,-0.8%,0.9%,-6.0%,-21.4%,-0.2%,-23.4%
CCOC(=O)C(CC)(CC)C(=O)/C=C/c1ccc(OC)cc1,-10.3%,-4.0%,2.2%,18.4µM*,-24.6%,?
COc1cc(CCC(=O)Nc2nnc(C)s2)cc(OC)c1OC,6.51µM*,7.31µM*,5.3%,2.91µM*,0.2%,4.61µM*
Nc1cccc2c1C(=O)N(C(=O)/C=C/c1ccc(F)cc1)C2=O,?,18.4µM*,0.2%,23.1µM*,?,16.4µM*
CCCCCOc1ccc(C(C)(O)C(CN2CCOCC2)c2ccccc2)cc1 (stereo not drawn),-9.1%,-2.0%,-68.3%,20.6µM*,?,?
CCOC(=O)c1cc(C)n(CC2CCC(C(=O)Nc3ccc(C(=O)OC)cc3)CC2)c1C (stereo not drawn),.,.,-21.8%,18.4µM*,?,23.1µM*
CC1(C(=O)Nc2cccc(C#N)c2)CCN1C(=O)C/C=C/c1ccccc1 (stereo not drawn),-1.3%,-3.3%,0.4%,?,-28.3%,?
Cc1ccc(-c2[nH]ncc2/C=C(\C#N)C(=O)NC2CCCCC2)cc1,?,?,-53.6%,20.6µM*,?,?
COc1ccc(OC)c(NC(=O)c2ccc(CSc3nnc(C)s3)cc2)c1,14.6%,-1.8%,1.6%,?,1.2%,-7.0%
COc1ccc(C(CNC(=O)c2ccc(OCc3ccccc3)cc2)N2CCOCC2)cc1 (stereo not drawn),5.6%,-9.6%,-4.5%,-18.0%,7.6%,?
SMILES,HT1080NT lethal,HT1080 IDH1KD tx,HepG2 tox,TDP1 cell noCPT,TGFb inhibitor,DT40 TDP1 CPT
Cc1ccc(S(=O)(=O)N2CC3=C(C2)C2CC2(C)C3)cc1 (stereo not drawn),-3.8%,-9.5%,.,?,.,-15.8%
COc1ccc(C(=O)NCCN2CCN(C(=O)c3ccc(OC)cc3)CC2)cc1,-3.5%,-0.4%,-3.1%,-31.5%,35.6%,3.7%
COc1cccc(NC(CNS(=O)(=O)c2ccc(Cl)cc2)c2ccccc2)c1 (stereo not drawn),.,.,-101.5%,16.4µM*,11.2µM*,?
COc1cc(O)c(C(CCN2CCCCC2)c2ccc3c(c2)OCO3)c(OC)c1 (stereo not drawn),-4.7%,-18.8%,-6.0%,?,?,?
CN1CCN(CC(=O)N2c3ccccc3C(C)(c3ccccc3)CC2(C)C)CC1 (stereo not drawn),-23.5%,?,-17.1%,18.4µM*,3.4%,16.4µM*
COc1cc(/C=N/NC(=O)c2ccc(COc3cc(C)ccc3C(C)C)cc2)cc(OC)c1O,20.6µM*,20.6µM*,-18.1%,13µM*,-15.1%,16.4µM*
CC(=S)/C=C1\Sc2ccccc2N1C,?,?,-20.3%,23.1µM*,?,14.6µM*
CCn1c(O)c(N=Nc2ccc3ccccc3n2)c2ccccc21,12.4%,21.2%,-62.7%,23.1µM*,?,?
C/C(CC(=O)NCc1ccc(F)cc1)=N\NC(N)=S,-3.8%,-2.9%,-15.1%,-25.1%,-4.0%,-1.4%
COc1cccc(-c2nn(C)c3sc(C(=O)NCc4ccc(OC)cc4OC)cc23)c1,.,.,-26.0%,?,3.4%,?
Cc1ccc(C(NC(=O)NCCCN2CCOCC2)=C(Cl)Cl)cc1F,-20.7%,-0.7%,-19.3%,12.6µM*,?,11.2µM*
COCCNC(=O)c1ccc2c(c1)N(Cc1ccc(C(F)(F)F)cc1)C(=O)c1ccccc1S2,.,.,-30.7%,?,?,16.4µM*
COC(=O)[C@@]12CCCN1[C@H](c1ccc(-c3ccc(Cl)c(Cl)c3)cc1)[C@H]1C(=O)N(C)C(=O)[C@H]12,0.0%,-18.4%,-38.7%,11.6µM*,?,?
CS(=O)(=O)c1ccc(C(=O)OCC(=O)N2CCCc3ccccc32)cc1,9.4%,6.6%,-3.0%,3.2%,8.6%,0.1%
O=C1COc2ccc(-c3csc(NCCc4ccccc4)n3)cc2N1,-12.8%,-25.0%,-5.7%,3.66µM*,-25.3%,16.4µM*
Nc1ccc(Br)cc1Br,-1.1%,0.2%,0.6%,16.7%,-6.6%,-20.6%
COC1CC(N)C2OC(c3ccccc3)OCC2O1 (stereo not drawn),19.7%,-2.9%,-60.1%,-19.2%,0.3%,-1.7%
